Bioassay records deposited in PubChem by several laboratories.
GDH-TPI inh: GDH-TPI coupling enzyme inhibitors, primary screen, artefact control for M. tuberculosis FBA inhibitor project, biochemical, absorbance, full deck; 360,000 compounds, 1.2% hits; AID 588335, 2011; inhibition, % at 4.8 µM; GDH-TPI coupled enzyme counterscreen, NADH absorbance; in the data active = inhibition above about 30%
Rv3671c protease: Rv3671c serine protease inhibitors, primary screen, biochemical, fluorescence polarization, M. tuberculosis H37Rv; 320,000 compounds, 0.048% hits; P9WHR9; AID 2606, 2010; inhibition, % at 5.96 µM; in the data active = inhibition above about 38%;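 also: extracellular domain of Rv3671c used as enzyme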
RecA intein inh: Mtb RecA intein splicing inhibitors, primary screen, biochemical, fluorescence, HTS; 290,000 compounds, 0.75% hits; inhibition, % (test concentration not listed); AID 2221, 2009; Protein RecA (Mycobacterium tuberculosis (strain ATCC 25618 / H37Rv)), P9WHJ3; cell-free RecA intein splicing; in the data active = inhibition above about 30%
Target sequence (P9WHJ3 whole entry, looked up): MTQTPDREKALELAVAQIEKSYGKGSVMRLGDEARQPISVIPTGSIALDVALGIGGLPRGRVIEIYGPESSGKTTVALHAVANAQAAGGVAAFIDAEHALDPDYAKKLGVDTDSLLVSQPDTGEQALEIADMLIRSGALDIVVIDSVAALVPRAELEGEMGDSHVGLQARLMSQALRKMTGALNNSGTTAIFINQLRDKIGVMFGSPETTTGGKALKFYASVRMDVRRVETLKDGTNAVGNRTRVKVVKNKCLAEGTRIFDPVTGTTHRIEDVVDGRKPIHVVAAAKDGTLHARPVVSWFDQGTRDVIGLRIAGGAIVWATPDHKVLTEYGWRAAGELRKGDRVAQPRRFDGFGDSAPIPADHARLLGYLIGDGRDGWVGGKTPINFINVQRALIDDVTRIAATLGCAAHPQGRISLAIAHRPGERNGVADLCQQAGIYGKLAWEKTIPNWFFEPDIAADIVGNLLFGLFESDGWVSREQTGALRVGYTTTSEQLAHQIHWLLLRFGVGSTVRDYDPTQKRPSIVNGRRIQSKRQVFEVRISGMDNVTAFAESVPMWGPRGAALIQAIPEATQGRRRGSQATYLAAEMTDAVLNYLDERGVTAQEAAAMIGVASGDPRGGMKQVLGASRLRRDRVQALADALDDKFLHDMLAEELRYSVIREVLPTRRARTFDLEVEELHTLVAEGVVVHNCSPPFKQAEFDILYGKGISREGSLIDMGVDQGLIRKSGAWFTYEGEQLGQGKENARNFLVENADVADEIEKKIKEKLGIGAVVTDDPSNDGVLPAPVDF
BH1578 lux ind: inducers of Vibrio cholerae quorum light production without autoinducers, primary screen, BH1578 luxS cqsA deficient, single point; V. cholerae BH1578 lux reporter, luminescence, 6 h; AID 588436, 2011; activation, % at 18.7 µM; 350,000 compounds, 0.16% hits; in the data active = activation mostly above about 9.7%, no sharp cut-off
Mtb UGM inh: M. tuberculosis UGM enzyme inhibitors, primary screen, biochemical, fluorescence polarization, single point; UDP-galactopyranose mutase (Mycobacterium tuberculosis (strain ATCC 25618 / H37Rv)), …; purified UGM, fluorescence polarization probe displacement; inhibition, % at 10 µM; 320,000 compounds, 0.06% hits; in the data active = inhibition above about 10%, passing the limit was not always enough
FBA Mtb inh: Mtb FBA enzyme inhibitors, primary screen, biochemical, fluorescence, strain H37Rv; Fructose-bisphosphate aldolase (Mycobacterium tuberculosis (strain ATCC 25618 / H37Rv)), …; purified M. tuberculosis FBA, fluorescence read-out; inhibition, % at 1 µM; 360,000 compounds, 2.3% hits; AID 588726, 2011; in the data active = inhibition above about 27%
Each line names hits and unclear results; the compound was inactive in the other large screens. The list is not random: actives were taken first. Their share in the collection is about 4.1%.

CCN(Cc1cnn(C)c1)C(=O)CC1C(=O)NCCN1Cc1cccc(OC)c1OC (centres undefined)	none
CCc1nc2ccc(C(=O)Nc3cccc(OCC(=O)N(C)C)c3)cn2c1N(C)Cc1ccc(OC)cc1	none (no result: Rv3671c protease, RecA intein inh, Mtb UGM inh)
CCC(CC)C1C(C#N)=C(N)Oc2n[nH]c(C)c21 (centres undefined)	none
COc1ccc(C2CC(=O)C3=C(C2)Nc2ccccc2N(C(C)=O)C3c2ccco2)cc1 (centres undefined)	GDH-TPI inh 47
CC(=O)Nc1ccc(NC(=S)NC(=O)/C=C/c2ccco2)cc1	none
CSc1nc(-c2ccccc2)c(C#N)c(=O)[nH]1	none
COc1ccc(N2CCN(C(=O)C3COc4ccccc4O3)CC2)cc1 (centres undefined)	none
O=C1OC(/C=C/c2ccccc2)=NC/1=C/C=C/c1ccccc1	GDH-TPI inh 32
CCOc1ccc(/C=C2\CCC(C3CCCC3)C2=O)cc1 (centres undefined)	none
CN1CCN(CCCNC(=O)c2cc3c(=O)n(C)c4ccccc4c3s2)CC1	FBA Mtb inh 89
CN(Cc1nc2ccccc2c(=O)[nH]1)C(=O)c1cccc(S(=O)(=O)N2CCc3ccccc32)c1	none (no result: RecA intein inh)
Cc1c(NC(=S)N/N=C/c2ccc([N+](=O)[O-])cc2O)c(=O)n(-c2ccccc2)n1C	GDH-TPI inh 48
COC(=O)NC(Nc1sc2c(c1C(N)=O)CCCC2)(C(=O)OC)C(F)(F)F (centres undefined)	BH1578 lux ind 17
CCCCS/C(N)=N/N=C/c1cc(C)ccc1O	GDH-TPI inh 41
COc1cc(C(C)=O)ccc1O	none
COc1ccc2cc(C(=O)C3CCCN(C(=O)c4cccnc4)C3)ccc2c1 (centres undefined)	FBA Mtb inh 163
O=C(O)c1cccc(Cn2c(Cl)c(/C=N/NC(=O)c3ccccc3)sc2=O)c1	GDH-TPI inh 56
CCOC(=O)c1c(NCC(C)C)c2ccccc2[nH]c1=O	BH1578 lux ind 17
O=C(Nc1ccc(Cl)c(Cl)c1)N1CCCCCC1	none
CCn1c(=O)c([N+](=O)[O-])c(Cl)c2ccccc21	RecA intein inh 41
O=C1c2ccccc2C(=O)N1Cc1cccnc1	none
COC(=O)[C@@H]1[C@@H](C(=O)OC)C2(c3ccccc3-c3ccccc32)N(c2ccc(Cl)cc2)N1C#N	RecA intein inh 51.2
COc1ccc2c(C)c(CC(=O)N3CCN(C(=O)C4COc5ccccc5O4)CC3)c(=O)oc2c1 (centres undefined)	FBA Mtb inh 144
Cc1ccc2ccccc2c1C(O)c1ncc(-c2ccccc2F)[nH]1 (centres undefined)	none (no result: Rv3671c protease, RecA intein inh, Mtb UGM inh)
Cc1c(C#N)c(NC(=O)CCl)n(Cc2ccc(F)cc2)c1C	RecA intein inh 56.5
O=S(=O)(c1ccc(NCCCO)nc1)N1CCOCC1	none (no result: Rv3671c protease, RecA intein inh, Mtb UGM inh)
COc1cccc2c1cc1c(=O)n(CC(=O)N3CCC(C)CC3)nc(C)n12	FBA Mtb inh active
COC(=O)[C@H](Cc1ccccc1)NS(=O)(=O)c1ccc(F)cc1Br	none (no result: Rv3671c protease, RecA intein inh, Mtb UGM inh)
Cc1ccc2nc(-c3ccco3)c(Nc3ccccc3)n2c1	FBA Mtb inh 192
Cc1ccc(/C=C2\CCOC2=O)cc1	none
COC1=Cc2c(ccc3ccc(=O)oc23)OC1(C)C	none (no result: BH1578 lux ind)
CCOc1ccc(/C=N/n2nnnc2N)cc1OCC	GDH-TPI inh 31
CN(C)CCOc1ccc(/C(=C(/CCCl)c2ccccc2)c2ccccc2)cc1	RecA intein inh 33 (no result: Mtb UGM inh)
O=S(=O)(Cc1ccccc1)c1cnc2ccccc2n1	RecA intein inh 30
Cc1ccc(NCC(=O)N/N=C/c2cc(O)ccc2[N+](=O)[O-])cc1	none
O=C(NNC(=S)NC(=O)c1ccccc1[N+](=O)[O-])c1ccccc1[N+](=O)[O-]	none
CC(C)CN(C(=O)CCNC(=O)c1ccc(Cl)cc1)C1CCS(=O)(=O)C1 (centres undefined)	none (no result: RecA intein inh)
COc1ccc(-c2cc3ccc(OCC(N)=O)cc3oc2=O)cc1OC	GDH-TPI inh 32
Cc1ccccc1-n1nnnc1Sc1nnnn1-c1ccccc1	none (no result: RecA intein inh)
CCc1nn(CC(=O)NCCN2CCN(C)CC2)c(=O)c2cc3c(OC)cccc3n12	FBA Mtb inh active
COc1ccccc1-c1n[nH]c(=S)n1Cc1ccccc1	none
CCn1c(C)cc2c(c1=O)C(c1ccncc1)C(C#N)=C(N)O2 (centres undefined)	none
Nc1ccc2nc(-c3cccc(-c4nc5ccc(N)cc5[nH]4)n3)[nH]c2c1	none
CCCc1[nH]nc2c1C(/C(C)=C/c1ccccc1)C(C#N)=C(N)O2 (centres undefined)	none
CCN(CC(=O)Nc1ccc(S(=O)(=O)N2CCCC2)cc1)Cc1ccccc1	none
O=C(O)c1cc(O)c2c(c1)[C@@H]([C@H]1c3cc(C(=O)O)cc(O)c3C(=O)c3c(O[C@@H]4O[C@H](CO)[C@@H](O)[C@H](O)[C@H]4O)cccc31)c1cccc(OC3O[C@H](CO)[C@@H](O)[C@H](O)[C@H]3O)c1C2=O (some centres undefined)	Rv3671c protease 75
CCOC(=O)c1nn(-c2ccccc2)c(C(=O)OCC)c1N	FBA Mtb inh active
CCc1nc(Nc2cccc(O)c2)c2oc3ccccc3c2n1	GDH-TPI inh 31 (no result: Rv3671c protease)
COc1cccc(NC(=O)Nc2cc(C)ccc2OC)c1	none
C[N+]1=C(/C=C/Nc2ccccc2Cl)C(C)(C)c2ccccc21	GDH-TPI inh 36 (no result: Mtb UGM inh)
CCOC(=O)C1CCN(S(=O)(=O)c2c(Cl)ccc3nonc23)CC1	RecA intein inh 41
O=C(CCc1ccccc1)NC1(Cc2ccccc2)CCN(CCCc2ccccc2)C1=O (centres undefined)	none (no result: RecA intein inh)
O=C(CSCc1ccc([N+](=O)[O-])cc1)N/N=C/c1ccncc1	none
CNC(=O)Cn1nc(C)c(S(=O)(=O)N2CCOCC2)c1C	none (no result: RecA intein inh)
Cc1oc2c(CN3CCCCC3C)c(O)ccc2c(=O)c1-c1ccccc1 (centres undefined)	FBA Mtb inh 173.6
COCCCN=Cc1c(O)[nH]c(=S)[nH]c1=O	GDH-TPI inh 33
CC(C)C(=O)Nc1ccc2nn(-c3ccc(F)cc3)nc2c1	FBA Mtb inh 92
Cc1cccc(/C=C(\C(=O)C(=O)O)c2ccc3ccccc3n2)c1	none
O=C(O)CC(CC(=O)O)c1ccsc1	none (no result: RecA intein inh)
CCOC(=O)C1Cn2c(nc3c(c2=O)C2(CCCC2)Cc2ccccc2-3)S1 (centres undefined)	none (no result: RecA intein inh)
CSc1ccc(-c2cccc3nncn23)cc1	FBA Mtb inh active (no result: Rv3671c protease, RecA intein inh, Mtb UGM inh)
N#C/C(=C\c1ccco1)C(=O)Nc1cccc2ncccc12	GDH-TPI inh 33.0
